AMA1 RON2 block: inhibitors of Plasmodium falciparum AMA1-RON2 interaction. AlphaScreen AMA1-biotinylated RON2 peptide binding. Potency, µM (doses to about 58.2 µM), for the others: top-dose activity change, negative = inhibition, most hits filed as inhibitors. 360,000 compounds, 0.2% hits. AID 720542; active means well fitted inhibition curve with a large enough effect; inconclusive means small, poorly fitted or top-dose-only effect; inactive means no such curve, though single readings can be large or run the other way;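 further: potency means the concentration at half of the fitted maximal effect; 0% = vehicle wells and -100% = peptide control; nearly all actives have a fitted effect of over 45% in size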
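AMA1 (3D7) with his tag at 25 nM final met compounds first, then biotinylated RON2 peptide at 25 nM; detection used donor plus acceptor beads, 10 µg/mL apiece, read by AlphaScreen after 30 min at room temperature.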
Shiga toxin inh: inhibitors of Shiga toxin in Vero cells; 290,000 compounds, 9.2% hits; Vero cells, Shiga toxin protein synthesis inhibition reporter; inhibition, % at 38.7 µM; in the data active means inhibition mostly above about 28%, no sharp cut-off; inactive means mostly below about 43%; further: 0% is about no effect
Marburg entry inh: Marburg virus entry inhibition | Marburg virus pseudotyped entry inhibition, cell reporter | Potency, µM (titrated, usually from 37.8 µM), inactives show top-dose activity change, negative = inhibition, hits mostly inhibitors | 300,000 compounds, 1.8% hits; calls by dose curve; tested in HEK293 cells; further: potency means the concentration at half of the fitted maximal effect; on the % scale 0 is the no-effect control and ±100 the full control effect
CHX counter: counter-screen hit for Shiga toxin inhibitors, cycloheximide; cell reporter, cycloheximide protein synthesis inhibition counterscreen; max response, %; 300,000 compounds, 12% hits; AID 2314; in the data active means max response mostly above about 13%, no sharp cut-off; inactive means mostly below about 14%; further: read at 38.3 µM for the half of the compounds with a filed dose; 0% is about no effect
Lassa entry inh: Lassa virus entry inhibition. Lassa virus pseudotype entry inhibition, cell reporter. Potency, µM (highest dose often 37.9 µM), for the others: at the top dose activity change, negative = inhibition, most hits filed as inhibitors. 300,000 compounds, 1.2% hits; calls by dose curve; tested in HEK293 cells; further: potency means the concentration at half of the fitted maximal effect; on the % scale 0 is the no-effect control and ±100 the full control effect; nearly all actives have a fitted effect of over 50% in size
* marks the source's active call; other numbers are inactive results; ? = inconclusive; / = no result shown; [ ] = dose if it differs, or a comment. The entries come from a sample that favours hits as a whole.

SMILES | AMA1 RON2 block | Shiga toxin inh | Marburg entry inh | CHX counter | Lassa entry inh
CC(C)Cn1c(-c2ccccc2Cl)nc2ccccc21 | / | / | 9%[46.1 µM] | / | 24%[46.1 µM]
CCCc1ccc2oc(C(=O)NCCN3CCCC(O)C3)c(C)c2c1 (centres undefined) | -2% | 77* | ? | 34* | ?
CN1CCC(=O)N([C@H](CSc2ccccc2)c2ccccc2)CC1 | 10% | 58 | / | 18* | /
CCc1nnc(N/N=C/c2cc(Br)c(O)cc2O)n1N | 21% | 24* | ? | 13* | ?
O=C(O)C1CCN(C(=O)c2ccc3c(c2)OCO3)CC1 | 2% | 6 | 0%[46.1 µM] | 1 | ?
O=C(Nc1ccnn1C1CCN(C(=O)c2cccnc2)CC1)c1cccc(F)c1 | -6% | / | / | / | /
CC(=O)Nc1cccc(-n2nnc(SCC(=O)c3ccccc3)n2)c1 | 0% | 61* | / | 49* | /
Cc1ccccc1-c1nc(CN2CCC(C(=O)NCc3ccc(F)cc3)CC2)c(C)o1 | / | / | ? | / | -12%[46.1 µM]
CCCCc1ccc(NC(=O)CSc2nc3ccccc3nc2N2CCOCC2)cc1 | / | / | ? | / | -6%[46.1 µM]
COc1ccc(C(=O)Nc2cc(Cl)ccc2OC(=O)c2ccc(OC)cc2)cc1 | 3% | 89* | ? | 65* | ?
Cc1cc(Cl)ccc1C(=O)C1CCCN(C(=O)c2cncs2)C1 (centres undefined) | -6% | -14 | / | -2 | /
O=C(N/N=C1\CC2CC=CC12)c1ccc(O)cc1 (centres undefined) | 98% | 51* | 1%[46.1 µM] | 30* | ?
CCCn1cnnc1CNC(=O)[C@H]1O[C@@H](n2ccc(=O)[nH]c2=O)[C@H](O)[C@@H]1O | -9% | / | / | / | /
Cc1cc2cc(CCNC(=O)C(C)C)c(=O)[nH]c2cc1C | 6% | / | 7% | / | ?
c1ccc(-c2noc(-c3ccc4ccccc4c3)n2)nc1 | 8% | -15 | 1.6µM* | -4 | 0.29µM*
CC(=O)c1ccc(NC(=O)CCOc2ccccc2)cc1 | / | / | / | / | 16%[46.1 µM]
C=CCn1c(CC(=O)OC)csc1=Nc1ccc(C(C)=O)cc1 | -10% | 63* | 4% | 33* | -27%
C/C(=N\Nc1cccc([N+](=O)[O-])c1)c1ccccc1O | 2% | 73* | ? | 33* | 10%
FC(F)(F)c1cnc2c(-c3ccccc3)n[nH]c2c1 | 24% | 83* | ? | 29* | -31%
Nc1cc(=O)[nH]c(SCC(=O)Nc2cc(S(=O)(=O)N3CCCCCC3)ccc2Cl)n1 | -4% | / | -23% | / | -2%
CCN1C(=O)c2cccc3c(S(=O)(=O)NCc4cccnc4)ccc1c23 | 13% | -5 | ? | -3 | -14%
COc1ccc(N2c3ccccc3CN(Cc3ccccc3)[C@@H](C)[C@H]2Cc2c(C)cccc2C)cc1 | -25% | / | / | / | /
O=C(NCCCN1CCCC1=O)c1cc2nc(-c3ccco3)cc(C(F)(F)F)n2n1 | -10% | -6 | 2%[46.1 µM] | -5 | 1%
COc1ccc(NC(C)C(=O)N/N=C/c2ccccc2OCc2cccc(Br)c2)cc1 (centres undefined) | ? | -7 | ? | 1 | 11µM*
O=C(Nc1ccc(Cl)cc1)Nc1cccc(C(=O)O)c1 | -1% | 110* | 0.92µM* | 52* | 0.33µM*
SMILES | AMA1 RON2 block | Shiga toxin inh | Marburg entry inh | CHX counter | Lassa entry inh
CSC(=NS(=O)(=O)c1ccc(N)cc1)NS(=O)(=O)c1cccs1 | 5% | / | 9%[46.1 µM] | / | -24%[46.1 µM]
Cc1ccc(CNC2=NCCS2)cc1 | 3% | 81 | ? | 17* | 18%[46.1 µM]
COc1ccc(OC)c(C(=O)N2CCC(C(=O)c3ccc(F)cc3)CC2)c1 | 5% | -6 | 0% | -3 | 4%
CC(=O)c1ccc(NC(=O)CSc2nc(=O)cc(N)n2-c2ccccc2)cc1 | 2% | 91* | ? | 33* | 12%[46.1 µM]
COc1ccc(Cl)cc1C(=O)O/N=C(\N)c1ccncc1 | 6% | 57* | 5% | 10 | -4%
O=C(c1ccc2c(c1)OCO2)C1CCCN(C2CCN(CCc3ccccc3)CC2)C1 (centres undefined) | 6% | -16 | 7.1µM* | -4 | ?
CCOc1ccc(NC(=O)Nc2cccs2)cc1 | -2% | 61* | ? | 47* | -24%
O=C(C1CCN(S(=O)(=O)c2cccs2)CC1)N1CCCC(C(F)(F)F)C1 (centres undefined) | 9% | 33 | 2% | 17* | -2%
CCc1nnc(NS(=O)(=O)c2ccc(N/C=C\C(=O)c3ccc(F)cc3)cc2)s1 | -2% | 66* | / | 47* | /
COc1ccc2oc(=O)c(C(=O)NC(C)c3ccccc3)cc2c1 (centres undefined) | 5% | 54 | 1%[46.1 µM] | 18* | 18%[46.1 µM]
O=S(=O)(c1ccc(F)cc1)N1CCN(c2nc(-c3ccccc3)nc3cc(Cl)ccc23)CC1 | / | -3 | / | -1 | /
COc1cccc(CNC(=O)c2ccc3c(c2)sc2nc(-c4ccccc4)cn23)c1OC | / | / | / | / | 24%[46.1 µM]

Screening data (PubChem)
